Assay [1] can be described thus: NCI Yeast Anticancer Drug Screen. Data for the rad50 strain (AID 155).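 Also: 0% = growth of vehicle-only cultures of the same strain.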 Conditions: S. cerevisiae rad50 strain growth inhibition, active compounds read high. In a few lines: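 Growth of the mutant yeast was measured after compound exposure and referenced to vehicle-treated cultures.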
Assay [2] can be described thus: NCI Yeast Anticancer Drug Screen. Data for the mec2-1 strain (AID 157). Conditions: S. cerevisiae mec2-1 strain, active compounds read high. In a few lines:
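Yeast mec2-1 mutant treated with compound. Readout: growth inhibition vs vehicle controls.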

A short description of assay [3]: NCI Yeast Anticancer Drug Screen. Data for the sgs1 mgt1 strain (AID 161).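 Also: 0% = growth of cultures given vehicle only.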 Conditions: S. cerevisiae sgs1 mgt1 strain, active compounds read high. In a few lines:
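Test agents were incubated with a DNA-repair-mutant yeast strain. Growth was then read and compared against vehicle-treated controls.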

Assay [4] is described as follows: NCI Yeast Anticancer Drug Screen. Data for the cln2 rad14 strain (AID 165).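 Also: 0% = growth equal to vehicle treated cultures.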 The settings on record: S. cerevisiae cln2 rad14 strain, active compounds read high. In outline: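 cln2 rad14 yeast strain; compound exposure; growth inhibition read vs vehicle controls.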
Assay [5] is described as follows: NCI Yeast Anticancer Drug Screen. Data for the bub3 strain (AID 167). Conditions: S. cerevisiae bub3 mutant strain, active compounds read high. In a few lines:
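Whole-cell yeast assay. The mutant strain was incubated with compounds, and growth inhibition was determined by comparison with vehicle-treated cells.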

The nature of assay [6]: NCI Yeast Anticancer Drug Screen. Data for the mlh1 rad18 strain (AID 175). The settings on record: S. cerevisiae mlh1 rad18 strain growth inhibition, active compounds read high. In a few lines: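 Yeast w/ defined DNA-repair lesions; compound exposure; growth vs vehicle controls → % inhibition.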
Where [7] appears, read: at 5.0 µM (retest, dose inferred, filed as 0.5).
Where [8] appears, read: at 50.0 µM (retest, dose inferred, filed as 5.0).

Structures are written as SMILES. This is part of a sample that, as a whole, favours compounds with a hit. Of some 79,000 tested, about 15% had one in any assay. Unmarked numbers belong to inactive results. Active and inactive are the calls of the source. Rule as the data show it: active = growth inhibition above about 70%; inactive = the rest.

With `CCOC(=O)C(NC(=O)c1ccccc1)[CH](c1ccc(OC)cc1)[Sn]([c]1ccccc1)([c]1ccccc1)[c]1ccccc1` (configuration not stated), the growth inhibition in assay [1] (setting [7]) was 65%; in assay [1] (setting [8]) it was 89% (active); in assay [1] (at 50.0 µM) it was 77.7% (active); in assay [2] (setting [7]), 37%; in assay [2] (setting [8]), 91% (active); in assay [2] (at 50.0 µM), 75.2% (active). Besides, the growth inhibition in assay [3] (setting [7]) was 38%; in assay [3] (setting [8]), 88% (active); in assay [3] (at 50.0 µM), 79.2% (active); in assay [4] (setting [7]) it was 26%; in assay [4] (setting [8]) it was 48%; in assay [4] (at 50.0 µM), 54.5%. For the same compound, the growth inhibition in assay [5] (setting [7]) is 44%; in assay [5] (setting [8]), 94% (active); in assay [5] (at 50.0 µM) it was 79% (active); in assay [6] (setting [7]), 64%; in assay [6] (setting [8]) it was 86% (active); in assay [6] (at 50.0 µM) it was 69.1%.
On to `Cc1[nH]nc(C(F)(F)F)c1N=NN1CCC(C(N)=O)CC1`, for which the growth inhibition is 49% in assay [1] (setting [7]); 99% (active) in assay [1] (setting [8]); 99.5% (active) in assay [1] (at 50.0 µM); 77% (active) in assay [2] (setting [7]); 100% (active) in assay [2] (setting [8]); 99.5% (active) in assay [2] (at 50.0 µM). The growth inhibition was 83% (active) in assay [3] (setting [7]); 99% (active) in assay [3] (setting [8]); 99.5% (active) in assay [3] (at 50.0 µM); 36% in assay [4] (setting [7]); 99% (active) in assay [4] (setting [8]); 99.5% (active) in assay [4] (at 50.0 µM). The growth inhibition was 27% in assay [5] (setting [7]); 99% (active) in assay [5] (setting [8]); 99.5% (active) in assay [5] (at 50.0 µM); 75% (active) in assay [6] (setting [7]); 99% (active) in assay [6] (setting [8]); 99.5% (active) in assay [6] (at 50.0 µM).
Consider `CC(C)(C)C(NO)C(O)N1CCCCC1` (configuration not stated), for which the growth inhibition in assay [1] (setting [7]) is -155%; in assay [1] (setting [8]), -141%; in assay [1] (at 50.0 µM) it was 20.2%; in assay [2] (setting [7]), -53%; in assay [2] (setting [8]) it was -52%; in assay [2] (at 50.0 µM), 6.25%. In addition, the growth inhibition in assay [3] (setting [7]) was -59%; in assay [3] (setting [8]), -63%; in assay [3] (at 50.0 µM), 17.1%; in assay [4] (setting [7]) it was -63%; in assay [4] (setting [8]) it was -57%; in assay [4] (at 50.0 µM), 50%. The growth inhibition in assay [5] (setting [7]) is -69%; in assay [5] (setting [8]) it was -73%; in assay [5] (at 50.0 µM) it was -4%; in assay [6] (setting [7]), -118%; in assay [6] (setting [8]) it was -105%; in assay [6] (at 50.0 µM) it was 12.4%.
`C[N+](C)(C)CC(=O)N/N=C(\C(=O)NC1=C(Cl)C(=O)c2ccccc2C1=O)C(C#N)c1nc(-c2ccc([N+](=O)[O-])cc2)cs1` (configuration not stated): the growth inhibition is 27% in assay [1] (setting [7]); 98% (active) in assay [1] (setting [8]); 76% (active) in assay [1] (at 50.0 µM); 6% in assay [2] (setting [7]); 97% (active) in assay [2] (setting [8]); 56.6% in assay [2] (at 50.0 µM). The growth inhibition in assay [3] (setting [7]) is 11%; in assay [3] (setting [8]), 97% (active); in assay [3] (at 50.0 µM), 60.3%; in assay [4] (setting [7]) it was 13%; in assay [4] (setting [8]) it was 91% (active); in assay [4] (at 50.0 µM), 50.6%. Moreover, the growth inhibition in assay [5] (setting [7]) was -23%; in assay [5] (setting [8]) it was 97% (active); in assay [5] (at 50.0 µM), 75.2% (active); in assay [6] (setting [7]), 13%; in assay [6] (setting [8]) it was 97% (active); in assay [6] (at 50.0 µM), 78.7% (active).
Take `CNC(=O)OCc1c(COC(=O)NC)c2n(c1C)-c1ccccc1CCC2`: the growth inhibition in assay [1] (setting [7]) was 23%; in assay [1] (setting [8]), 35%; in assay [1] (at 50.0 µM), 85.8% (active); in assay [2] (setting [7]) it was 11%; in assay [2] (setting [8]), 70% (active); in assay [2] (at 50.0 µM) it was 89.6% (active). The growth inhibition in assay [3] (setting [7]) was 38%; in assay [3] (setting [8]) it was 75% (active); in assay [3] (at 50.0 µM), 90% (active); in assay [4] (setting [7]), 38%; in assay [4] (setting [8]), 56%; in assay [4] (at 50.0 µM), 88.9% (active). The growth inhibition in assay [5] (setting [7]) was 50%; in assay [5] (setting [8]), 77% (active); in assay [5] (at 50.0 µM), 87.5% (active); in assay [6] (setting [7]) it was 15%; in assay [6] (setting [8]), 43%; in assay [6] (at 50.0 µM), 87.6% (active).
With `CC(C)OP(=O)(OC(C)C)/C(=N/Nc1ccc([N+](=O)[O-])cc1)NNC(=O)c1ccccc1`, the growth inhibition was -24% in assay [1] (setting [7]); 61% in assay [1] (setting [8]); 95.2% (active) in assay [1] (at 50.0 µM); -12% in assay [2] (setting [7]); 74% (active) in assay [2] (setting [8]); 95.7% (active) in assay [2] (at 50.0 µM). Moreover, the growth inhibition is -11% in assay [3] (setting [7]); 53% in assay [3] (setting [8]); 93.5% (active) in assay [3] (at 50.0 µM); -21% in assay [4] (setting [7]); 67% in assay [4] (setting [8]); 87.2% (active) in assay [4] (at 50.0 µM). The growth inhibition was -15% in assay [5] (setting [7]); 74% (active) in assay [5] (setting [8]); 94.9% (active) in assay [5] (at 50.0 µM); 3% in assay [6] (setting [7]); 92% (active) in assay [6] (setting [8]); 94.6% (active) in assay [6] (at 50.0 µM).
For `COC(=O)CSC(=S)Nc1ccc(Cl)cc1`, the growth inhibition in assay [1] (setting [7]) was 3%; in assay [1] (setting [8]), 92% (active); in assay [1] (at 50.0 µM) it was 83.5% (active); in assay [2] (setting [7]), -6%; in assay [2] (setting [8]), 96% (active); in assay [2] (at 50.0 µM) it was 4.25%. Further, the growth inhibition is -4% in assay [3] (setting [7]); 97% (active) in assay [3] (setting [8]); 44.3% in assay [3] (at 50.0 µM); -5% in assay [4] (setting [7]); 60% in assay [4] (setting [8]); -74.6% in assay [4] (at 50.0 µM). For the same compound, the growth inhibition in assay [5] (setting [7]) was -7%; in assay [5] (setting [8]), 85% (active); in assay [5] (at 50.0 µM), 36.5%; in assay [6] (setting [7]), 7%; in assay [6] (setting [8]), 98% (active); in assay [6] (at 50.0 µM), 51.4%.
Take `CCCCN(CCCC)CCCCCCNc1cc(OC)cc2cccnc12`: the growth inhibition in assay [1] (setting [7]) was 4%; in assay [1] (setting [8]) it was 32%; in assay [1] (at 50.0 µM) it was 98.2% (active); in assay [2] (setting [7]), 1%; in assay [2] (setting [8]) it was 14%; in assay [2] (at 50.0 µM), 98.6% (active). The growth inhibition in assay [3] (setting [7]) is 3%; in assay [3] (setting [8]), 13%; in assay [3] (at 50.0 µM) it was 99% (active); in assay [4] (setting [7]) it was 5%; in assay [4] (setting [8]), 39%; in assay [4] (at 50.0 µM) it was 98.1% (active). Further, the growth inhibition is 9% in assay [5] (setting [7]); 30% in assay [5] (setting [8]); 99% (active) in assay [5] (at 50.0 µM); -4% in assay [6] (setting [7]); 9% in assay [6] (setting [8]); 98.7% (active) in assay [6] (at 50.0 µM).
For `COc1ccc(C2=CC(=O)C=CC2=O)cc1`, the growth inhibition in assay [1] (setting [7]) was 19%; in assay [1] (setting [8]), 91% (active); in assay [1] (at 50.0 µM), 99% (active); in assay [2] (setting [7]) it was 3%; in assay [2] (setting [8]) it was 97% (active); in assay [2] (at 50.0 µM), 99.5% (active). Besides, the growth inhibition is 14% in assay [3] (setting [7]); 90% (active) in assay [3] (setting [8]); 98.7% (active) in assay [3] (at 50.0 µM); -5% in assay [4] (setting [7]); 70% (active) in assay [4] (setting [8]); 82.2% (active) in assay [4] (at 50.0 µM). The growth inhibition in assay [5] (setting [7]) was 28%; in assay [5] (setting [8]) it was 99% (active); in assay [5] (at 50.0 µM), 99.5% (active); in assay [6] (setting [7]) it was 18%; in assay [6] (setting [8]) it was 89% (active); in assay [6] (at 50.0 µM), 99.2% (active).

The values are drawn from PubChem BioAssay (NCI).
